Only some compounds are listed: those with a hit (about 1.7% of all), similar ones and a draw of the others.
Anesthetic bind: binds horse apoferritin like a general anesthetic | P02791 | apoferritin/1-aminoanthracene competitive binding, fluorescence | Potency, µM (doses to about 77.5 µM), for the others: at the highest dose activity change, negative = displacement, most hits filed as inhibitors | actives 0.074% (n = 350,000) | AID 485281; further: on the % scale 0 is the no-effect control and ±100 the full control effect; nearly all actives have a fitted effect of over 20% in size
Target sequence (P02791 2-175 limits assumed): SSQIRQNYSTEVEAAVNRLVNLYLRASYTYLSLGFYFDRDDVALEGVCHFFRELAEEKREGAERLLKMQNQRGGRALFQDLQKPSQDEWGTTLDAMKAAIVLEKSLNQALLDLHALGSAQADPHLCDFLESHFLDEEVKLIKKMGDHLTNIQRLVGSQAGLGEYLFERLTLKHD
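Apoferritin-based anesthetic binding model; compound displacement of fluorescent 1-AMA measured as endpoint fluorescence after 10 minutes at room temperature, scaled to free-ligand and complex controls.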
rTrxR1 inhibitor: blocks rat thioredoxin reductase 1; O89049; recombinant rTrxR1, NADPH fluorescence consumption, selenite substrate; Potency, µM (titrated, usually from 114 µM), for the others: at the top dose activity change, negative = inhibition, usual class: inhibitors; actives 1% (n = 390,000); AID 588453; further: on the % scale 0 is the no-effect control and ±100 the full control effect; nearly all actives have a fitted effect of over 65% in size
Target sequence (O89049 whole entry, looked up): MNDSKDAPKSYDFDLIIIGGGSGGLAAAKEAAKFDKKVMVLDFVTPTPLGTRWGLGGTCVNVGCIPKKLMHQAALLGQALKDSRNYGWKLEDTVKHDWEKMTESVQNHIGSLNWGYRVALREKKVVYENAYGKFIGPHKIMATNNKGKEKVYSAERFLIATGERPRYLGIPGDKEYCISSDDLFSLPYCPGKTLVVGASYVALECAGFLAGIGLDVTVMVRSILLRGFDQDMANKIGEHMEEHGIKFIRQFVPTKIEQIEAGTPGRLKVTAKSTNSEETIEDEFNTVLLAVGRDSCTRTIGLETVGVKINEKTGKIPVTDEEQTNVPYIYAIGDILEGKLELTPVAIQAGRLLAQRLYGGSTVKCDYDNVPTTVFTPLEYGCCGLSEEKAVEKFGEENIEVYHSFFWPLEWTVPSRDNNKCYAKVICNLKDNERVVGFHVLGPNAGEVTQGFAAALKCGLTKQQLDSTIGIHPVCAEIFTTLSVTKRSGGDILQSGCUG
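Rat TrxR1 (90 nM in the dispensed reagent) was pre-reduced with 400 uM NADPH for 5 min at room temperature, then incubated with compound for 15 min. After 400 uM selenite was added, NADPH fluorescence (Ex 340/Em 450 nm) was followed for 8 min.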
mIDH1 inhibitor: blocks human mutant IDH1 R132H enzyme; AID 602179; IDH1-R132H enzyme, NADPH consumption, diaphorase/resazurin fluorescence; actives 0.093% (n = 390,000); O75874; Potency, µM (doses to about 76.6 µM), inactives show at the highest dose activity change, negative = inhibition, usual class: inhibitors; further: on the % scale 0 is the no-effect control and ±100 the full control effect; nearly all actives have a fitted effect of over 65% in size
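IDH1-R132H (0.5 ug/mL dispensed) in pH 7.5 Tris buffer was preincubated 30 min with compound, then given a substrate mix of 0.016 mM NADPH and 2 mM alpha-KG for 80 min at room temperature; remaining NADPH was read by diaphorase/resazurin fluorescence.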
GRP78 ERSR act: inducers of ER stress response in human glioma cells. U87-MG GRP78 promoter luciferase reporter, 16 h. Potency, µM, for inactives: at the top dose activation, most hits filed as activators. actives 0.02% (n = 420,000); further: series mostly up to about 76 µM; % of control where 0% means no effect; nearly all actives have a fitted effect of over 35% in size
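Stably transfected U87-MG glioma cells carrying a GRP78-based luciferase sensor; 16 h compound incubation. Luminescence end-point read 10 min after Bright-Glo addition at room temperature.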
ALOX12 inh: ALOX12 (human) lipoxygenase inhibition | purified 12hLO, xylenol orange hydroperoxide absorbance | actives 1.1% (n = 580,000) | AID 1671190 | Potency, µM (titrated, usually from 108 µM), for the others: at the top dose activity change, negative = inhibition, most hits filed as inhibitors | P18054; further: on the % scale 0 is the no-effect control and ±100 the full control effect
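Purified human 12hLO at 150 nM in 25 mM Hepes, 0.01% Triton X-100, pH 7.0, preincubated 15 min at room temperature with compound. Reaction started with 40 uM arachidonic acid, 30 min at room temperature. Hydroperoxide measured by Fe-xylenol orange, 573/405 nm absorbance ratio.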
TrxR1 substrate: rat thioredoxin reductase 1 substrate activity; O89049; Potency, µM (titrated, usually from 114 µM), without a hit: at the top dose activity change, negative = substrate turnover; actives 0.01% (n = 390,000); purified TrxR1 substrate turnover, NADPH consumption readout; further: on the % scale 0 is the no-effect control and ±100 the full control effect; nearly all actives have a fitted effect of over 50% in size
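Rat TrxR1, dispensed at 90 nM, was prereduced with 400 uM NADPH (final) for 5 min at ~22 deg C, then incubated with compound 15 min before 400 uM selenite. A first-read NADPH fluorescence drop versus no-compound background flagged substrates.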
* hit, by the source's call; [ ] = another dose, or the depositor's remark. The call rests on the fitted dose curve; in most records, active means well fitted curve in the direction sought with a large enough effect; inconclusive means small, poorly fitted or top-dose-only effect, or another doubt; inactive means no such curve, though single readings can be large; an effect the other way counts as inactive or inconclusive. Potency means the concentration at half of the fitted maximal effect.

`Cc1ccc(S(=O)(=O)c2nc(-c3cccs3)oc2SC(C)C)cc1` gave Anesthetic bind -4%, rTrxR1 inhibitor 17%, mIDH1 inhibitor 5%, GRP78 ERSR act 0%, ALOX12 inh 1% and TrxR1 substrate 10%.
Screening CCn1c(COc2ccc(Cl)cc2C)n[nH]c1=S returned ALOX12 inh 14µM*.
Screening O=C(Nc1cccc(NC(=O)c2ccc(Br)o2)n1)c1ccc(Br)o1 returned Anesthetic bind -8%, rTrxR1 inhibitor 32µM*, mIDH1 inhibitor 12%, GRP78 ERSR act -4%, ALOX12 inh -10% and TrxR1 substrate 8%.
Screening C[C@H](CO)N1C[C@H](C)[C@@H](CN(C)S(=O)(=O)c2ccc(F)cc2)Oc2ncc(Br)cc2C1=O returned ALOX12 inh -22%.
Screening CC(=O)C1=C(C)N(Cc2ccc(Br)cc2)C(=S)NC1c1cccc(F)c1 (centres undefined) returned ALOX12 inh 45µM*.
For COc1ccc(Cl)c(NC(=O)C2CC(=O)Nc3cc(-c4ccc(Cl)cc4)nn32)c1 (centres undefined) the results were ALOX12 inh -28%.
`O=C(NC(=S)Nc1ccc(Cl)cc1)c1ccccc1` gave Anesthetic bind -9%, rTrxR1 inhibitor -2%, mIDH1 inhibitor -13%, GRP78 ERSR act -1%, ALOX12 inh 45µM* and TrxR1 substrate 4%.
For Cc1cc2oc(=O)cc(CN3CCCCC3C)c2cc1Cl (centres undefined) the results were Anesthetic bind inconclusive, rTrxR1 inhibitor 11%, mIDH1 inhibitor -9%, GRP78 ERSR act -4%, ALOX12 inh 18µM* and TrxR1 substrate 4%.
For O=C(CSc1ncc2c(n1)-c1ccccc1N(Cc1ccc(F)cc1)S2(=O)=O)NCc1ccccc1 the results were Anesthetic bind -2%, rTrxR1 inhibitor 15%[57.1 µM], mIDH1 inhibitor -3%, GRP78 ERSR act -2%, ALOX12 inh -18% and TrxR1 substrate 9%[57.1 µM].
`CCOc1ccccc1NC(=O)c1cc(-c2ccco2)nc2ccccc12` gave ALOX12 inh 11µM*.
Screening CCc1ccc(C(=O)Nc2cccc(Cl)c2)cc1S(=O)(=O)N1CCOCC1 returned ALOX12 inh 8%.
O=[N+]([O-])c1cccc(C=NNc2ccccc2)c1 was read as rTrxR1 inhibitor -12%, mIDH1 inhibitor 7%, GRP78 ERSR act 11%, ALOX12 inh 45µM* and TrxR1 substrate -11%.
For CS(=O)(=O)N1CCN(c2ccc(NC(=O)C(c3ccccc3)c3ccccc3)cc2)CC1 the results were Anesthetic bind 46%, rTrxR1 inhibitor 19%, mIDH1 inhibitor 10%, GRP78 ERSR act -2%, ALOX12 inh 19% and TrxR1 substrate 2%.
For C[C@H](O)[C@@H]1C(=O)N2CCc3c([nH]c4c(-c5ccccc5)cccc34)[C@@H]2C[C@@H]1N(C)C(=O)/C=C/c1ccccc1 the results were ALOX12 inh -7%.
`CC1(C)CC(=O)C2=C(C1)Nc1nonc1NC2c1ccccc1F` (centres undefined) gave ALOX12 inh 2%.
CC(C)c1ccc(Nc2nc(CC(=O)O)cs2)cc1 was read as Anesthetic bind inconclusive, rTrxR1 inhibitor 2%, mIDH1 inhibitor 2%, GRP78 ERSR act 1%, ALOX12 inh inconclusive and TrxR1 substrate -3%.
For Cn1c(SCC(=O)c2cc3cc(Cl)ccc3o2)nnc1-c1cccnc1 the results were ALOX12 inh 28µM*.
`Cc1ccc(C(=O)OCn2ncc(Cl)c(Cl)c2=O)cc1` gave Anesthetic bind inconclusive, rTrxR1 inhibitor 13µM*, mIDH1 inhibitor 8%, GRP78 ERSR act -16%, ALOX12 inh 0% and TrxR1 substrate 1%.
For CC(=O)OCC1OC(Oc2cc(OC(C)=O)c3c(=O)cc(-c4ccc(OC(C)=O)c(OC(C)=O)c4)oc3c2)C(OC(C)=O)C(OC(C)=O)C1OC(C)=O (centres undefined) the results were GRP78 ERSR act -2%.
Oc1c(Br)cc(/C=N/n2c(-c3ccccc3)n[nH]c2=S)c(O)c1Br was read as Anesthetic bind -3%, rTrxR1 inhibitor inconclusive, mIDH1 inhibitor -2%, GRP78 ERSR act -5% and TrxR1 substrate -16%.
C=CCN1c2ccccc2C(=O)CS1(=O)=O was read as rTrxR1 inhibitor 11µM*, mIDH1 inhibitor -9%, GRP78 ERSR act -3%, ALOX12 inh inconclusive and TrxR1 substrate 13%[57.1 µM].
`O=C(NNC(=O)C1CC=CCC1)c1cccc(Cl)c1` (centres undefined) gave ALOX12 inh 1%.
Cc1cccc(NC(=O)C2CC(=O)N(c3n[nH]c4cc(Br)ccc34)C2)c1 (centres undefined) was read as ALOX12 inh 10%.
Screening CC(C)NC(=O)C(C)[C@@H]1CC[C@@]2(C)CC[C@H](NC(=O)CC(C)(C)C)[C@@H](C)[C@@H]2[C@H]1O (some centres undefined) returned ALOX12 inh -1%[176 µM].
For COc1cc(C2C(C(=O)c3ccc(C)o3)=C(O)C(=O)N2c2cc(C)on2)ccc1OCc1ccccc1 (centres undefined) the results were Anesthetic bind 4%, rTrxR1 inhibitor 12%, mIDH1 inhibitor 2%, GRP78 ERSR act -3%, ALOX12 inh inconclusive and TrxR1 substrate -7%.
NC(=O)c1ccsc1NC(=O)COC(=O)/C=C/c1ccc([N+](=O)[O-])cc1 was read as Anesthetic bind -1%, rTrxR1 inhibitor 10%, mIDH1 inhibitor 6%, GRP78 ERSR act 4%, ALOX12 inh 3% and TrxR1 substrate -2%.
Cc1cc(Br)ccc1NC(=O)C1C2CCC(O2)C1C(=O)O (centres undefined) was read as Anesthetic bind -12%, rTrxR1 inhibitor 18%, mIDH1 inhibitor -9%, GRP78 ERSR act -1%, ALOX12 inh 5µM* and TrxR1 substrate -2%.
`O=c1[nH]c2ccc(NCc3ccccc3OCc3ccc(Cl)cc3)cc2[nH]1` gave Anesthetic bind inconclusive, rTrxR1 inhibitor -3%, mIDH1 inhibitor 3%, GRP78 ERSR act 0%, ALOX12 inh -20% and TrxR1 substrate 1%.
Screening CCc1ccc2c(CN3CCNC(=O)C3)cc(=O)oc2c1 returned ALOX12 inh 1%.
For Clc1cccc(N/N=C(/c2ccccc2)c2ccncc2)c1 the results were ALOX12 inh 40µM*.
Cc1ccc(NC(=O)c2oc3ccccc3c2NC(=O)c2nn(-c3cccc(C)c3)ccc2=O)cc1 was read as ALOX12 inh 33%.
O=C(Oc1c(Cl)cc(Cl)c2cccnc12)c1ccco1 was read as Anesthetic bind inconclusive, rTrxR1 inhibitor 2%, mIDH1 inhibitor 8%, GRP78 ERSR act -3%, ALOX12 inh 7.1µM* and TrxR1 substrate -7%.

Assay outcomes as filed in PubChem.
